Measurements: the supplement of paper PMC10849652
About 7,900 targets were measured; listed, in parts, are those with a hit and a random draw of the rest. About 0.6% of all pairs of compound and target were hits.

What was measured:
Assay in all cases: log2 fold change, soluble protein after heating vs DMSO (PISA); higher = thermal stabilisation; K562 cells, 10 uM, 30 min; active = over 0.2 and 3.5 SD of the protein, either way, in both replicates (recomputed)
[1] = compound: COC1=CC=C(C=C1)CN2C=CC3=C2C=C(C=C3)C(=O)NO
Outline: (§1)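 K562 cells (2×10^6 cells/mL) were treated with 10 μM compound for 30 min, and aliquots were heated for 3 min over 48°C-58°C. Pooled aliquots were extracted in PBS with 0.5% NP-40 at 4°C, and the supernatant after 21,000xg for 90 min was measured by TMTpro 16plex LC-MS/MS with channel sums equalised. Reported thermal stability, relative to control samples and from duplicates, is a log2 fold change.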

filanesib = compound: CON(C)C(=O)N1N=C(c2cc(F)ccc2F)S[C@@]1(CCCN)c1ccccc1 [filanesib]
Outline: as §1

zotarolimus = compound: CO[C@H]1C[C@@H]2CC[C@@H](C)[C@@](O)(O2)C(=O)C(=O)N2CCCC[C@H]2C(=O)O[C@H]([C@H](C)C[C@@H]2CC[C@H](n3cnnn3)[C@H](OC)C2)CC(=O)[C@H](C)/C=C(\C)[C@@H](O)[C@@H](OC)C(=O)[C@H](C)C[C@H](C)/C=C/C=C/C=C/1C [zotarolimus]
Outline: as §1

idasanutlin = compound: COc1cc(C(=O)O)ccc1NC(=O)[C@@H]1N[C@@H](CC(C)(C)C)[C@](C#N)(c2ccc(Cl)cc2F)[C@H]1c1cccc(Cl)c1F [idasanutlin]
Outline: as §1

alisertib = compound: COc1cc(Nc2ncc3c(n2)-c2ccc(Cl)cc2C(c2c(F)cccc2OC)=NC3)ccc1C(=O)O [alisertib]
Outline: as §1

[2] = compound: COc1cc2nc(-c3cc(F)ccc3O)nc(N[C@@H]3CNC[C@H]3C(C)(C)O)c2cc1OC
Outline: as §1

gefitinib = compound: COc1cc2ncnc(Nc3ccc(F)c(Cl)c3)c2cc1OCCCN1CCOCC1 [gefitinib]
Outline: as §1

[3] = compound: COc1cccc2cc(-c3nc([C@H]4CC[C@H](C(=O)O)CC4)n4ncnc(N)c34)[nH]c12
Outline: as §1

lapatinib = compound: CS(=O)(=O)CCNCc1ccc(-c2ccc3ncnc(Nc4ccc(OCc5cccc(F)c5)c(Cl)c4)c3c2)o1 [lapatinib]
Outline: as §1

pictilisib = compound: CS(=O)(=O)N1CCN(Cc2cc3nc(-c4cccc5[nH]ncc45)nc(N4CCOCC4)c3s2)CC1 [pictilisib]
Outline: as §1

[4] = compound: CS(=O)(=O)c1ccc(-c2cnc(N)c(C(=O)Nc3ccccc3)n2)cc1
Outline: as §1

crizotinib = compound: C[C@@H](Oc1cc(-c2cnn(C3CCNCC3)c2)cnc1N)c1c(Cl)ccc(F)c1Cl [crizotinib]
Outline: as §1

[5] = compound: C[C@@H]1COCCN1C2=NC(=NC(=C2)C3(CC3)S(=O)(=O)C)C4=C5C=CNC5=CC=C4
Outline: as §1

[6] = compound: C[C@H](C1=CC=C(C=C1)C(=O)NC2=C3C=CNC3=NC=C2)N
Outline: as §1

duvelisib = compound: C[C@H](Nc1ncnc2nc[nH]c12)c1cc2cccc(Cl)c2c(=O)n1-c1ccccc1 [duvelisib]
Outline: as §1

gandotinib = compound: Cc1cc(Nc2cc(CN3CCOCC3)c3nc(C)c(Cc4ccc(Cl)cc4F)n3n2)n[nH]1 [gandotinib]
Outline: as §1

tozasertib = compound: Cc1cc(Nc2cc(N3CCN(C)CC3)nc(Sc3ccc(NC(=O)C4CC4)cc3)n2)n[nH]1 [tozasertib]
Outline: as §1

[7] = compound: Cc1cc(SCc2sc(-c3ccc(C(F)(F)F)cc3)nc2C)ccc1OCC(=O)O
Outline: as §1

doramapimod = compound: Cc1ccc(-n2nc(C(C)(C)C)cc2NC(=O)Nc2ccc(OCCN3CCOCC3)c3ccccc23)cc1 [doramapimod]
Outline: as §1

ispinesib = compound: Cc1ccc(C(=O)N(CCCN)[C@@H](c2nc3cc(Cl)ccc3c(=O)n2Cc2ccccc2)C(C)C)cc1 [ispinesib]
Outline: as §1

Measured: log2 fold change

ATP7B (UniProt P35670)
active: idasanutlin -0.233
inactive: [1] -0.02 | filanesib 0.087 | zotarolimus -0.075 | alisertib -0.02 | [2] -0.011 | gefitinib 0.028 | [3] 0.026 | lapatinib 0.061 | pictilisib 0.061 | [4] -0.009 | crizotinib -0.005 | [5] 0.03 | [6] 0.065 | duvelisib 0.092 | gandotinib -0.141 | tozasertib 0.033 | [7] -0.014 | doramapimod 0.137 | ispinesib -0.015

ATP9B (UniProt O43861)
Sequence of UniProt O43861 (O43861 whole entry, looked up): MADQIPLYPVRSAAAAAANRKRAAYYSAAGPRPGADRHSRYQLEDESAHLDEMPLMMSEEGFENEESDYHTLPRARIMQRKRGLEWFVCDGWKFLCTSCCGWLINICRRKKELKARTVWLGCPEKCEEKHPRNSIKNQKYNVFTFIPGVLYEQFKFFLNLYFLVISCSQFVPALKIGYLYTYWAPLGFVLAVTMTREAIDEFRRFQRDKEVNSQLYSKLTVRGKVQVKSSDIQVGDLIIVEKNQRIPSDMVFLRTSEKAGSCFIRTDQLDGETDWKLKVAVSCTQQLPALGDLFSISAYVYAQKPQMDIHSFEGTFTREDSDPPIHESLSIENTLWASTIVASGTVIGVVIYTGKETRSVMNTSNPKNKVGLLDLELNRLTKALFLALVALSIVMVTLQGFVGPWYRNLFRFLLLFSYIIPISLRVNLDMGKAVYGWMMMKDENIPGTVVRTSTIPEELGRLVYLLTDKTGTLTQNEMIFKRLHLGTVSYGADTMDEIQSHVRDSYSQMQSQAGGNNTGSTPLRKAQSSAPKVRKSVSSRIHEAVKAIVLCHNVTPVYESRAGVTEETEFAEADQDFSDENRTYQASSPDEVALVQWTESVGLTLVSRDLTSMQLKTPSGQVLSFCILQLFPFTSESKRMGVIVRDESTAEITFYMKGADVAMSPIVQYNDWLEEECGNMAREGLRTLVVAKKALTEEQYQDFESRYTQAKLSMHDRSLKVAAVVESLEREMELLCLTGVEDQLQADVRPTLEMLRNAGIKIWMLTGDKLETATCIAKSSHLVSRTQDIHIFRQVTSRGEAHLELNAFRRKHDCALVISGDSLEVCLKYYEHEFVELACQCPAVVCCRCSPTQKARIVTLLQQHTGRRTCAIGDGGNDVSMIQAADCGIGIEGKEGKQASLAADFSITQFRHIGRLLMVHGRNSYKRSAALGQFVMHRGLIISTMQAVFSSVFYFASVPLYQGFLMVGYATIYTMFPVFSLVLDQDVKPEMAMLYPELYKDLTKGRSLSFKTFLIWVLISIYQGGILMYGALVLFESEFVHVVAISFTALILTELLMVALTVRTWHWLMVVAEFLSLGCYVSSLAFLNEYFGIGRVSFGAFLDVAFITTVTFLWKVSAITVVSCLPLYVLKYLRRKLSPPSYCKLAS
inactive: [1] -0.019 | filanesib 0.192 | zotarolimus -0.054 | idasanutlin 0.022 | alisertib -0.039 | [2] 0.023 | gefitinib 0.101 | [3] 0.178 | lapatinib 0.019 | pictilisib 0.012 | [4] 0.281 | crizotinib -0.033 | [5] -0.066 | [6] -0.098 | duvelisib 0.029 | gandotinib -0.053 | tozasertib 0.004 | [7] 0 | doramapimod 0.015 | ispinesib -0.208

AKR1C2 (UniProt P52895)
active: [1] 0.706
inactive: filanesib 0.259 | zotarolimus 0.097 | idasanutlin -0.015 | alisertib -0.012 | [2] -0.013 | gefitinib 0.044 | [3] -0.012 | lapatinib 0.068 | pictilisib 0.165 | [4] 0.005 | crizotinib -0.029 | [5] -0.159 | [6] 0.219 | duvelisib -0.076 | gandotinib 0.089 | tozasertib -0.045 | [7] 0.098 | doramapimod -0.036 | ispinesib 0.077

ATP6V1H (UniProt Q9UI12)
inactive: [1] 0.035 | filanesib -0.106 | zotarolimus 0.055 | idasanutlin -0.067 | alisertib -0.1 | [2] -0.064 | gefitinib -0.121 | [3] -0.073 | lapatinib -0.009 | pictilisib -0.063 | [4] -0.045 | crizotinib -0.199 | [5] 0.019 | [6] 0.003 | duvelisib 0.018 | gandotinib 0.021 | tozasertib 0.06 | [7] 0.014 | doramapimod 0.038 | ispinesib -0.089

ARFRP1 (UniProt Q13795)
Sequence of UniProt Q13795 (Q13795 whole entry, looked up): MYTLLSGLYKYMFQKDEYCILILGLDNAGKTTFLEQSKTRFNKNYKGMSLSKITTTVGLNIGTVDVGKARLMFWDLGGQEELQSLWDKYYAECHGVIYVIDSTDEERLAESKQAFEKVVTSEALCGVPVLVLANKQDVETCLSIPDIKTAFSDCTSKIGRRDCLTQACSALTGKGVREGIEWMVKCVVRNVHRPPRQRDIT
active: filanesib -0.261
inactive: [1] 0.127 | zotarolimus 0.02 | idasanutlin -0.168 | alisertib 0.111 | [2] 0.039 | gefitinib -0.016 | [3] -0.024 | lapatinib 0.071 | pictilisib 0.168 | [4] -0.024 | crizotinib -0.004 | [5] 0.091 | [6] -0.027 | duvelisib 0.019 | gandotinib -0.159 | tozasertib -0.03 | [7] -0.069 | doramapimod 0.003 | ispinesib 0.027

ATAD3A isoform 2 (UniProt Q9NVI7)
active: ispinesib -0.348
inactive: [1] -0.029 | filanesib -0.005 | zotarolimus -0.053 | idasanutlin 0.073 | alisertib -0.006 | [2] -0.116 | gefitinib -0.199 | [3] 0.001 | lapatinib -0.029 | pictilisib -0.185 | [4] 0.003 | crizotinib -0.191 | [5] -0.052 | [6] 0.101 | duvelisib -0.083 | gandotinib 0.032 | tozasertib 0.005 | [7] 0.075 | doramapimod 0.057

AKT2 (UniProt P31751)
Sequence of UniProt P31751 (P31751 whole entry, looked up): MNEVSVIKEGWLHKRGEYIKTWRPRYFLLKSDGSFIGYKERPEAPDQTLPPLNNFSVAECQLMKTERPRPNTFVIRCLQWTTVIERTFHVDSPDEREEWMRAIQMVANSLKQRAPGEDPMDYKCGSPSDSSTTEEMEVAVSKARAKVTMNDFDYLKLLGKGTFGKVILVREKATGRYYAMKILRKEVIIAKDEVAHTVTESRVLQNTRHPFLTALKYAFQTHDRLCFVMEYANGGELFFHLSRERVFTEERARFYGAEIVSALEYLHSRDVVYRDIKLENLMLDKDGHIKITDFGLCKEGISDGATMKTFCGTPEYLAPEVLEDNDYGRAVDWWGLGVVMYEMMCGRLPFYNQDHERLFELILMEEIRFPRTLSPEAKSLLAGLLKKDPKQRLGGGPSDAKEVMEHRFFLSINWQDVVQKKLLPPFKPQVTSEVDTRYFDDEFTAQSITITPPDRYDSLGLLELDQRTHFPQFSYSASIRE
inactive: [1] 0.008 | filanesib -0.056 | zotarolimus -0.01 | idasanutlin -0.121 | alisertib -0.041 | [2] 0.008 | gefitinib -0.012 | [3] -0.231 | lapatinib 0.04 | pictilisib 0.044 | [4] 0.035 | crizotinib -0.18 | [5] -0.211 | [6] 0.051 | duvelisib 0.039 | gandotinib -0.233 | tozasertib -0.075 | [7] 0.113 | doramapimod 0.015 | ispinesib -0.083

ACP2 (UniProt P11117)
Sequence of UniProt P11117 (P11117 whole entry, looked up): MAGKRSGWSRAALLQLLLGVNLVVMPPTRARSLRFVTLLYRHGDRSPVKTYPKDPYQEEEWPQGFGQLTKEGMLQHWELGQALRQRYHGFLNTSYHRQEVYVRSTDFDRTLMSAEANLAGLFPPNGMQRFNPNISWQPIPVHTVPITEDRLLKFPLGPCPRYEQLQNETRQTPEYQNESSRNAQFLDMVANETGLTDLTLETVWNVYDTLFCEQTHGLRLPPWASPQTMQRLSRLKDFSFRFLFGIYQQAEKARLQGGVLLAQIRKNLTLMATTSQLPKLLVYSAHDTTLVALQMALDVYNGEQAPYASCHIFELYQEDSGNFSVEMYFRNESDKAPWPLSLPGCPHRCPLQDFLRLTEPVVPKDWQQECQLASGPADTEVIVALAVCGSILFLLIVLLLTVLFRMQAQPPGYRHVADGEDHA
inactive: [1] -0.034 | filanesib -0.121 | zotarolimus -0.016 | idasanutlin -0.026 | alisertib 0.036 | [2] -0.002 | gefitinib 0.001 | [3] 0.053 | lapatinib 0.038 | pictilisib -0.031 | [4] 0.06 | crizotinib -0.051 | [5] 0.017 | [6] -0.016 | duvelisib 0.023 | gandotinib -0.071 | tozasertib 0 | [7] -0.031 | doramapimod 0.016 | ispinesib -0.036

ANXA5 (UniProt P08758)
Sequence of UniProt P08758 (P08758 whole entry, looked up): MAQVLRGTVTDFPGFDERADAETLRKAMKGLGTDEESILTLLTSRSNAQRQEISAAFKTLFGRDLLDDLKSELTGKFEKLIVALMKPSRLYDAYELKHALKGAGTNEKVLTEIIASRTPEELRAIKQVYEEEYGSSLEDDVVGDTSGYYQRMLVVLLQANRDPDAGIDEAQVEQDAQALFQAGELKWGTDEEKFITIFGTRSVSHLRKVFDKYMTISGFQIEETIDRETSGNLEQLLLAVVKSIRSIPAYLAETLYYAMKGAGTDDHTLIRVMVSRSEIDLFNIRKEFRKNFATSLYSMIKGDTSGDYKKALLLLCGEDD
inactive: [1] 0.033 | filanesib -0.033 | zotarolimus 0.049 | idasanutlin -0.013 | alisertib -0.006 | [2] 0.009 | gefitinib 0.05 | [3] -0.032 | lapatinib 0.015 | pictilisib -0.021 | [4] 0.03 | crizotinib 0.045 | [5] 0.108 | [6] -0.002 | duvelisib 0.043 | gandotinib -0.083 | tozasertib 0.041 | [7] 0.052 | doramapimod -0.059 | ispinesib 0.006

AP2M1 (UniProt Q96CW1)
Sequence of UniProt Q96CW1 (Q96CW1 whole entry, looked up): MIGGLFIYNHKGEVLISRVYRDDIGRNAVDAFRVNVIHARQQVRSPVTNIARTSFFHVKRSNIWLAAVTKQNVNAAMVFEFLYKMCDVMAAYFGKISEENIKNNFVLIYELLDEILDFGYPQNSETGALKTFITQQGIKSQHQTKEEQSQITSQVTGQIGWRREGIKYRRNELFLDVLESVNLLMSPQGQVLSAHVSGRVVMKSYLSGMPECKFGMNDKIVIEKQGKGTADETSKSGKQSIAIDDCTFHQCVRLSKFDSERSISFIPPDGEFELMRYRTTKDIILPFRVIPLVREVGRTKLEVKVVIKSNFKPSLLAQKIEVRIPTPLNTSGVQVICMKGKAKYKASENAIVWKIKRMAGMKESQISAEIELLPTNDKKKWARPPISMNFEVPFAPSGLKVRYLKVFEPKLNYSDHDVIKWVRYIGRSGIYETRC
inactive: [1] -0.008 | filanesib 0.048 | zotarolimus 0.017 | idasanutlin -0.018 | alisertib -0.06 | [2] 0.01 | gefitinib 0.032 | [3] 0.01 | lapatinib 0.014 | pictilisib -0.021 | [4] 0.018 | crizotinib -0.066 | [5] -0.04 | [6] -0.193 | duvelisib -0.036 | gandotinib -0.002 | tozasertib -0.09 | [7] -0.007 | doramapimod 0.029 | ispinesib 0.044

ARL2BP (UniProt Q9Y2Y0)
Sequence of UniProt Q9Y2Y0 (Q9Y2Y0 whole entry, looked up): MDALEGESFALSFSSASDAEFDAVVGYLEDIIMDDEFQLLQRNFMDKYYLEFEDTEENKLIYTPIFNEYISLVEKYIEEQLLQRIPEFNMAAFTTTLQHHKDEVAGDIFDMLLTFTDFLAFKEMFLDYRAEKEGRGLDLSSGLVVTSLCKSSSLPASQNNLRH
inactive: [1] 0.287 | filanesib -0.061 | zotarolimus 0.062 | idasanutlin -0.012 | alisertib -0.074 | [2] -0.049 | gefitinib 0.028 | [3] 0.02 | lapatinib -0.025 | pictilisib 0.098 | [4] 0.077 | crizotinib -0.128 | [5] -0.017 | [6] -0.038 | duvelisib -0.004 | gandotinib -0.166 | tozasertib 0.006 | [7] 0.044 | doramapimod 0.101 | ispinesib -0.042

BCL9L (UniProt Q86UU0)
inactive: [1] -0.048 | filanesib 0.017 | zotarolimus -0.043 | idasanutlin 0.028 | alisertib 0.014 | [2] 0.02 | gefitinib 0.034 | [3] -0.067 | lapatinib 0.011 | pictilisib -0.007 | [4] 0.029 | crizotinib 0.085 | [5] 0.018 | [6] -0.002 | duvelisib -0.011 | gandotinib 0.097 | tozasertib -0.076 | [7] -0.112 | doramapimod 0.006 | ispinesib 0.025

AKT1 (UniProt P31749)
Sequence of UniProt P31749 (P31749 whole entry, looked up): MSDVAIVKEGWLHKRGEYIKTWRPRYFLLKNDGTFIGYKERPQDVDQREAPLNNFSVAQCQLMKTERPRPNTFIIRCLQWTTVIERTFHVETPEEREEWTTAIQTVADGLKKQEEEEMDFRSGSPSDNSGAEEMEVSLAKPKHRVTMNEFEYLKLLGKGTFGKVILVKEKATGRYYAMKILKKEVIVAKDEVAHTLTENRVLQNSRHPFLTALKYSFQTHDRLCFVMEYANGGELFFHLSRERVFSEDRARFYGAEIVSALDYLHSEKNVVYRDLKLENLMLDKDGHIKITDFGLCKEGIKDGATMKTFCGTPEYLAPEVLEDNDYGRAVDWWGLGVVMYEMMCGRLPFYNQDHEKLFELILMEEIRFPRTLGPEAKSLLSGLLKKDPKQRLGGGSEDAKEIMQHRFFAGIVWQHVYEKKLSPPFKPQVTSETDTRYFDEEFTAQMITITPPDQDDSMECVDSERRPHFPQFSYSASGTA
inactive: [1] -0.001 | filanesib 0.001 | zotarolimus 0.059 | idasanutlin -0.134 | alisertib -0.07 | [2] 0.1 | gefitinib 0.025 | [3] -0.224 | lapatinib 0.135 | pictilisib 0.216 | [4] -0.013 | crizotinib -0.104 | [5] -0.188 | [6] 0.135 | duvelisib -0.062 | gandotinib -0.144 | tozasertib 0.032 | [7] 0.298 | doramapimod -0.005 | ispinesib -0.03

ATP6V1F isoform 2 (UniProt Q16864)
Sequence of UniProt Q16864 (Q16864 whole entry, looked up): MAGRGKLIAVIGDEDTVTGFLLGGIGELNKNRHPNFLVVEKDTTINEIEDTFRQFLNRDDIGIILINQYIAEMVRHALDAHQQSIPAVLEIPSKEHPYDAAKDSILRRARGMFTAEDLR
inactive: [1] 0.126 | filanesib 0.162 | zotarolimus 0.036 | idasanutlin 0.095 | alisertib -0.158 | [2] -0.151 | gefitinib 0.019 | [3] 0.021 | lapatinib -0.112 | pictilisib -0.054 | [4] -0.303 | crizotinib 0.034 | [5] -0.025 | [6] -0.031 | duvelisib 0.309 | gandotinib 0.138 | tozasertib 0.06 | [7] -0.043 | doramapimod 0.007 | ispinesib 0.076

BCCIP isoform 2 (UniProt Q9P287)
inactive: [1] -0.059 | filanesib 0.05 | zotarolimus -0.002 | idasanutlin -0.021 | alisertib 0.024 | [2] 0.021 | gefitinib 0 | [3] 0.026 | lapatinib -0.007 | pictilisib -0.021 | [4] -0.006 | crizotinib -0.012 | [5] 0 | [6] 0.062 | duvelisib 0.067 | gandotinib -0.047 | tozasertib 0 | [7] 0.011 | doramapimod -0.008 | ispinesib 0.059

ATP1A4 (UniProt Q13733)
Sequence of UniProt Q13733 (Q13733 whole entry, looked up): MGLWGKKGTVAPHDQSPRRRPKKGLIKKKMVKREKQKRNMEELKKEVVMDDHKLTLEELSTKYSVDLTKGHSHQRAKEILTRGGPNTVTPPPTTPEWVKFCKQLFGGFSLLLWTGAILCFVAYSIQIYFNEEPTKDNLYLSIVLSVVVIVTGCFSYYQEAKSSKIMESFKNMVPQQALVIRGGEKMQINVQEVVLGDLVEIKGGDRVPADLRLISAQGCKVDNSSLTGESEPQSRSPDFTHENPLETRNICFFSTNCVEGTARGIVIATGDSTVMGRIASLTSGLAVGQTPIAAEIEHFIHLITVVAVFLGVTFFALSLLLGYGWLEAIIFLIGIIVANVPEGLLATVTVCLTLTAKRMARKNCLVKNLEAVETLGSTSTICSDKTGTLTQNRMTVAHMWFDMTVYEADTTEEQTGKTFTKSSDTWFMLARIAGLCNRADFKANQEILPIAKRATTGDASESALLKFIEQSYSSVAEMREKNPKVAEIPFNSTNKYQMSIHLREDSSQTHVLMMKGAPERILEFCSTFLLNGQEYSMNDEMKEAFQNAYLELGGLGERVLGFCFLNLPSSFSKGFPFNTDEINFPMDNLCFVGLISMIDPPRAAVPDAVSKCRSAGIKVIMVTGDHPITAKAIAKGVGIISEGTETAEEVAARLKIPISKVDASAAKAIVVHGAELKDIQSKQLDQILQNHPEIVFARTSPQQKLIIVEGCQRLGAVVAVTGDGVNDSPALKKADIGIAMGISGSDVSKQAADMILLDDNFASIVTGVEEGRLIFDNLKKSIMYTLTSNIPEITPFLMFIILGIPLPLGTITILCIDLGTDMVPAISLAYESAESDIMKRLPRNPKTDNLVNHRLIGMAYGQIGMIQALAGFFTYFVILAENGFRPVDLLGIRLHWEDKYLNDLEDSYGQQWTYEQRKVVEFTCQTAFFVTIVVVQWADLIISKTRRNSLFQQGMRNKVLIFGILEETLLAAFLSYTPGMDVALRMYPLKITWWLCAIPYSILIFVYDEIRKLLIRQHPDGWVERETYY
inactive: [1] 0.042 | filanesib 0.006 | zotarolimus 0.006 | idasanutlin 0.063 | alisertib -0.083 | [2] 0.003 | gefitinib 0.057 | [3] -0.024 | lapatinib -0.01 | pictilisib 0.016 | [4] -0.013 | crizotinib 0.091 | [5] -0.067 | [6] -0.066 | duvelisib 0.174 | gandotinib -0.026 | tozasertib -0.053 | [7] 0.038 | doramapimod -0.086 | ispinesib 0.032
